Screening data (PubChem)
SENP7 inh: blocks the human protease SENP7; recombinant SENP7, Z-RLRGG-aminoluciferin luminescence, 40 min; inhibition, % at 5 µM; actives 1.5% (n = 330,000);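 active means inhibition above about 50% at the single test dose, limit read from the data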;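 further: plate controls were DMSO with enzyme for no effect and no enzyme buffer wells for full effect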
SENP6 inh: SENP6 protease inhibition. Q9GZR1. Recombinant SENP6 catalytic domain, aminoluciferin luminescence. actives 1.8% (n = 330,000). inhibition, % at 10 µM;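 active means inhibition above about 50% at the single tested dose, limit read from the data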;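 further: plate controls were DMSO wells with enzyme for no effect and DMSO wells lacking enzyme for full effect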
Target sequence (Q9GZR1 628-1112 limits assumed): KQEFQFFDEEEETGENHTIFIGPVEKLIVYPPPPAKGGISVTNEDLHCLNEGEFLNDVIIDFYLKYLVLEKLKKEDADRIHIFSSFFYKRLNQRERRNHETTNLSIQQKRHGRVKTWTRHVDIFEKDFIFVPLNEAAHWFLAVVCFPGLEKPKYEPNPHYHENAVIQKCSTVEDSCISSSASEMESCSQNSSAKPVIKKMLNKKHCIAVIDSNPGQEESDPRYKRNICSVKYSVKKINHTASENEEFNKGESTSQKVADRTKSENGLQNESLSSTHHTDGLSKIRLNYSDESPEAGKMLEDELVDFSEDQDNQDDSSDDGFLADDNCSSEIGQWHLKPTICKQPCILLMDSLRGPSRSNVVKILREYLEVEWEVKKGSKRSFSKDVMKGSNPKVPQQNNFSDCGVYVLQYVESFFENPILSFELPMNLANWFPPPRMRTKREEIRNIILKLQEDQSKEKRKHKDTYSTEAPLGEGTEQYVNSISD
C8 TRAIL sens: sensitizes caspase-8 expressing cells to TRAIL | inhibition (viability loss, TRAIL sensitization), % at 10 µM | actives 1% (n = 360,000) | NB7+C8 cells + TRAIL, ATPlite viability luminescence;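 active means compounds causing at least 50% loss of cell viability in the single-dose screen, relative to plate controls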
SENP8 block-1: inhibitors of human SENP8 protease. purified SENP8, Z-RLRGG-aminoluciferin cleavage, luminescence. inhibition, % at 10 µM. actives 1.2% (n = 330,000); in the data active means inhibition above about 50%
PPC-1+TRAIL kill: compounds killing PPC-1 cancer cells with TRAIL present (potentiator screen, no TRAIL-free arm) | PPC-1 cells + TRAIL, ATPLite viability luminescence | cell killing (% activity), % at 4 µM or 5 µM | actives 0.41% (n = 220,000) | AID 1443;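 active means cell killing above 50% in the first pass at 4 µM, then a duplicate retest at 5 µM averaging 50% or more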;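 further: plate controls were cells with TRAIL plus DMSO for no effect and medium-only wells lacking cells for full effect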
SENP8 block-2: blocks human SENP8 cleavage of Nedd8 substrate. AID 602440. recombinant SENP8, Nedd8 substrate fluorescence. Q96LD8. actives 0.64% (n = 360,000). inhibition, % at 20 µM; in the data active means inhibition mostly above about 40%, no sharp cut-off; inactive means mostly below about 27%
* hit, by the source's call; . = not tested or not shown. This is a sample that favours compounds with a hit; in the whole collection about 3% have one here.

SMILES | SENP7 inh | SENP6 inh | C8 TRAIL sens | SENP8 block-1 | PPC-1+TRAIL kill | SENP8 block-2
O=C(CCl)Nc1ccccc1Sc1ccccc1 | 1.3 | -11.9 | 83.1* | 1.5 | 12.5 | 7.0
Cn1cc(Cl)c(C(=O)Nc2nc3ccc([N+](=O)[O-])cc3s2)n1 | 89.6* | 65.4* | 24.9 | 58.0* | 29.6 | 6.9
COc1ccc(C(=O)NC2CCCc3ccccc32)cc1OC1CCN(C(C)=O)CC1 (centres undefined) | 10.2 | -6.6 | -0.5 | -2.7 | . | 13.2
O=c1c(=NNc2ccccc2Cl)c(=O)c2ccccc12 | . | . | 76.7* | . | 17.1 | 40.5*
COc1ccc(/C(C)=N/Nc2nc3ccccc3nc2C)cc1 | 0.1 | -2.9 | 22.5 | -0.4 | 3.2 | 23.1
O=C1c2ccccc2C(Nc2cccnc2)N1Cc1ccc2c(c1)OCO2 (centres undefined) | 0.5 | -6.2 | 1.2 | -6.7 | 64.7* | 0.6
COc1ccc(C(C(=O)Nc2ccc(F)cc2)N2CCN(c3cccc(C(F)(F)F)n3)CC2)cc1 (centres undefined) | . | . | -1.2 | . | . | -22.9
S=C1SCN(CCc2ccccc2)CN1CCc1ccccc1 | . | . | -11.1 | . | . | -4.9
O=c1cc(C(Cl)(Cl)Cl)oc2c1ccc1ccccc12 | -1.6 | 1.1 | 90.0* | 6.6 | 17.2 | -21.0
C/C(=N\NC(=O)c1cc(O)ccc1O)c1cccc(NC(=O)c2ccc(Cl)cc2)c1 | -1.3 | 26.0 | 57.8* | -5.7 | . | -9.0
CC(C)Cc1csc(NC(=O)C(C)C)c1C(=O)O | -2.3 | -0.4 | -10.2 | 3.3 | -10.7 | 19.1
CC1CCCCN1C(=O)CSc1nnc(-c2cccnc2)o1 (centres undefined) | -3.1 | 7.5 | 12.2 | 8.3 | . | 8.1
CC(NC(=O)C1CCCN(S(=O)(=O)c2cccs2)C1)c1ccccc1 (centres undefined) | 7.0 | -3.1 | -15.2 | -14.7 | -7.4 | 5.3
Cc1ccc(C)c(NNC(N)=S)c1 | -1.2 | -22.2 | 3.3 | -6.5 | 2.0 | 14.8
O=c1c(Br)c(Br)cnn1-c1ccccc1 | . | . | 96.7* | . | 33.4 | 17.2
CC(C)c1ccc(N=C2N=C(N)c3ccccc32)cc1 | -8.5 | 9.4 | 57.2* | -8.8 | 40.2 | 28.4
C#CC(C)(CC)NC(=O)c1cc2nc(C3CC3)cc(C(F)(F)F)n2n1 (centres undefined) | 1.2 | 3.4 | -4.2 | 6.0 | 16.5 | -61.6
Cc1cc(NC(=O)c2ccc3c(c2)OCCO3)no1 | 31.7 | 43.4 | 86.6* | 5.3 | 41.7 | 18.6
Oc1ccc2ccccc2c1N=Nc1ccccn1 | -4.7 | 22.6 | 17.9 | 15.0 | 35.8 | 41.4*
O=C1c2ccccc2C(=O)c2c1cccc2N1CCCC1 | . | . | 9.6 | . | 21.6 | 46.3*
Cc1cc(NC(=O)Cc2ccccc2)nc2c1c(=O)oc1ccccc12 | -14.2 | -5.9 | 31.7 | -3.6 | -5.6 | -16.7
CCOC(=O)c1csc(NC(=O)CSc2nnnn2-c2ccc(OC)c(OC)c2)n1 | 0.0 | 6.1 | -13.1 | -5.4 | 15.2 | 24.2
O=C(C[n+]1cccc(Br)c1)c1ccc(-c2ccccc2)cc1 | 6.7 | -17.0 | -4.1 | 4.1 | . | 9.6
CCOC(=O)CC1C(=O)NCCN1c1nc2ccc(C)cn2c(=O)c1/C=C1\SC(=S)N(CC(C)C)C1=O (centres undefined) | 12.1 | -4.3 | 7.7 | -2.3 | -1.1 | 47.9*
COc1nc(-c2ccccc2)ccc1-c1noc(-c2cccs2)n1 | -4.0 | -50.3 | -15.1 | -29.7 | . | -169.7
SMILES | SENP7 inh | SENP6 inh | C8 TRAIL sens | SENP8 block-1 | PPC-1+TRAIL kill | SENP8 block-2
Cc1cccnc1NC(=O)CNC(=O)c1cccs1 | 2.0 | 5.2 | 2.0 | 0.9 | . | 6.7
O=C(Nc1ccccc1)NN1CC(=O)N(c2ccc(Cl)cc2)CC1=O | 2.7 | 1.3 | -2.8 | 1.0 | 16.0 | 8.0
CCOC(=O)c1sc2nc3c(SCC(=O)O)cc(C(=O)c4ccccc4O)cn3c(=O)c2c1C | 2.7 | -9.6 | 53.3* | -0.2 | 20.7 | -238.7
COc1ccc(/C=C/c2nc3ccccc3n2Cc2ccccc2OC)cc1 | -3.2 | 0.3 | 77.6* | -8.9 | 35.1 | -414.5
Cc1ccccc1-n1c(C)cc(/C=N/Nc2ccc([N+](=O)[O-])cn2)c1C | 4.4 | -10.1 | 10.5 | -7.3 | -11.9 | 60.5*
Cc1cccc(NC(=O)c2cccc(NC(=O)c3ccccc3)c2)n1 | 0.7 | 15.2 | -18.6 | 4.0 | . | 12.2
